# Screening results from PubChem BioAssay.
# This is a sample that favours compounds with a hit; in the whole collection about 8% have one here.
# SW480 rerep – DNA re-replication induction in SW480 cells; hit rate 1.8% among 340,000; SW480 DNA re-replication, Hoechst DNA content imaging, 48 h; Potency, µM (highest dose often 46.1 µM), without a hit: at the top dose re-replication activation, most hits filed as activators; also: % of control where 0% means no effect; nearly all actives have a fitted effect of over 55% in size
#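 Per well, 250 cells were exposed to pinned compound for 48 hr. Nuclear DNA was visualised with Hoechst (40 min, 37 C) and total object intensity recorded by fluorescence scanning.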
# HT1080 IDH1KD tx – HT-1080 IDH1 knockdown cell toxicity (counter line). HT-1080 IDH1 knockdown viability, ATP luminescence, 48 h. Potency, µM (doses to about 46.1 µM), inactives show at the highest dose activity, negative = toxicity, most hits filed as cytotoxic. hit rate 2% among 360,000;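 also: 0% = DMSO wells and -100% = cell-free medium wells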
#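 % activity derives from luminescence (CellTiter-Glo), normalised to DMSO and no-cell wells. HT-1080-IDH1KD cells, 750/well, had 48 h compound exposure at 37 °C.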
# MCF10A rereplic – induces DNA re-replication in MCF 10a normal breast cells | Potency, µM (doses to about 46.1 µM), inactives show at the top dose activity, positive = re-replication, hits mostly activators | hit rate 2.9% among 350,000 | MCF 10A DNA re-replication, Hoechst nuclear intensity, 48 h | AID 624296; also: % of control where 0% means no effect; nearly all actives have a fitted effect of over 50% in size
# HT1080NT lethal – kills 2HG-producing HT-1080-NT fibrosarcoma cells. AID 686970. Potency, µM (series often up to 46.1 µM), for the others: at the highest dose activity, negative = less viability, most hits filed as cytotoxic. HT-1080-NT fibrosarcoma viability, CellTiter-Glo ATP luminescence, 48 h. hit rate 1.6% among 360,000;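 also: NT is the 2HG producing partner of a matched IDH1 knockdown line; 0% = DMSO-treated cells and -100% = media-only wells without cells; nearly all actives have a fitted effect of over 55% in size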
#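 A 48-hour cytotoxicity screen used HT-1080-NT cells plated 2 hours before compound delivery. ATP-based CellTiter-Glo luminescence measured viability, normalized to DMSO and no-cell controls.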
# KB-V1 MDR tox – KB-V1 MDR subline cytotoxicity; KB-V1 MDR cells viability, CellTiter-Glo, 72 h; Potency, µM (titrated, usually from 46.1 µM), most hits filed as cytotoxic; hit rate 3.4% among 400,000; also: % is scaled to controls: 0 for no effect and ±100 for the full control effect; nearly all actives have a fitted effect of over 60% in size
#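 KB-V1 MDR subline cells in DMEM (phenol-red free, 10% FBS) exposed to compounds in qHTS concentration series for 72 h at 37 degrees C. Viability read by CellTiter-Glo luminescence; concentration-effect curves fitted after normalization and correction.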
# KB-3-1 tox – kills parental KB-3-1 adenocarcinoma cells. Potency, µM (doses to about 46.1 µM), usual class: cytotoxic. hit rate 1.4% among 400,000. KB-3-1 viability, CellTiter-Glo ATP luminescence, 72 h; also: % is scaled to controls: 0 for no effect and ±100 for the full control effect; nearly all actives have a fitted effect of over 60% in size
#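 KB-3-1 parental drug-naive adenocarcinoma cells in DMEM/10% FBS, incubated 72 h at 37 C with pin-transferred compounds across a concentration series. Viability by CellTiter-Glo luminescence; concentration-response curves fitted after normalization.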
# * = called active by the depositor; i = inactive; ? = inconclusive; / = no result given; [ ] = remark or other dose. Calls follow the shape of the dose curve; as a rule, active = well fitted curve in the direction sought with a large enough effect; inconclusive = small, poorly fitted or top-dose-only effect, or another doubt; inactive = no such curve, though single readings can be large; an effect the other way counts as inactive or inconclusive. Potency is read from the fitted curve at half-maximal effect.
SMILES,SW480 rerep,HT1080 IDH1KD tx,MCF10A rereplic,HT1080NT lethal,KB-V1 MDR tox,KB-3-1 tox
Cc1ccc(-c2cn3nc(-c4ccccc4)c(-c4ccccc4)nc3n2)cc1,18µM*,-2%,?,6%,i,i
CC(=O)[C@@]1(O)CC[C@H]2[C@@H]3C[C@H](C)C4=CC(=O)CC[C@]4(C)[C@H]3CC[C@@]21C,29%,-3%,1%,2%,?,i
COC(=O)C(CCSC)NC(=O)c1cc2c(n(-c3ccc(Cl)cc3)c1=O)CCCC2=O (stereo not given),/,/,/,/,i,i
O=C(O)c1cccc(N2C(=O)c3cccc4c(Cl)ccc(c34)C2=O)c1,?,-12%,21µM*,-8%,i,i
CC1Cc2ccccc2N1C(=O)c1ccc(N2CCCC2)c([N+](=O)[O-])c1 (stereo not given),?,-19%,?,-18%,i,i
Cc1ccc(NC(=O)Cn2cc(C(=O)c3cccs3)c3ccccc32)cc1C,/,/,/,/,i,?
Cc1cccc(C2=NN(c3ccccc3)[C@@H](C(=O)N3CCOC3=O)[C@@H]2c2ccc(Cl)cc2)c1,26µM*,-19%,2.3µM*,-9%,i,i
Cc1ccc2onc(CNC(=O)N(C)Cc3ccccc3)c2c1,/,/,/,/,i,i
Cc1ccc(OCCn2cccn2)c(C)c1,-71%,10%,2%,5%,i,i
CC(C)Oc1ccc(CN=C(N)N=C(N)N)cc1Cl,21%,?,16%,?,i,?
O=C(NC(NC(=S)Nc1ccccc1Cl)C(Cl)(Cl)Cl)c1cccc(Cl)c1 (stereo not given),?,?,?,?,21µM*,?
CC(C)(C)SCCNC(=O)CN(c1ccc(F)c(Cl)c1)S(C)(=O)=O,-1%,-11%,-2%,-1%,18µM*,i
CNc1ccc(/C=C2\C=Cc3ccccc32)cc1OC,/,/,/,/,i,?
CCOC(=O)C1=C(Nc2ccccc2)CC(C)(O)C(C(=O)OCC)C1c1ccc(Cl)cc1 (stereo not given),8%,-8%,?,-7%,21µM*,?
CCC(CC)c1nn2c(=O)cc(COc3ccc(NC(=O)c4ccccc4Cl)cc3)nc2s1,/,/,/,/,?,i
Cc1cc(NC(=O)Nc2ccc(C)c(C)c2)no1,?,-4%,0%,29µM*,i,i
CN(C)c1ccc(N=Nc2ccc(/C=C/c3ccnc4ccccc34)cc2)cc1,/,/,/,/,i,i
COCCCNCCOCCOc1ccccc1-c1ccccc1,-2%,-15%,1%,-8%,23µM*,i
COc1ccc(OC)c(/C=C/C(=O)Nc2ccc(C(=O)OCCC(C)C)cc2)c1,/,/,/,/,i,i
O=[N+]([O-])c1ccc(N2CCC(=NOCc3ccc(Cl)cc3)CC2)cc1,-7%,-30%,12%,?,15µM*,i
O=c1[nH]c(=O)n(-c2ccccc2)c2c1C(C(F)(F)F)(C(F)(F)F)N=C(CCC1CCCCC1)N2,?,0%,16µM*,-2%,5.2µM*,i
COc1ccc(-c2cc(C(=O)Nc3c(C)nn(Cc4ccccc4)c3C)no2)cc1,4%,16µM*,?,-27%[9.24 µM],i,i
CCOC(=O)c1cnc(SC)nc1Sc1ccccc1Cl,-5%,10%[9.24 µM],?,3%,i,i
O=C(CC1CS(=O)(=O)CC1CC(=O)Oc1ccccc1F)Oc1ccccc1F (stereo not given),-6%,15%,3%,17%,i,i
CN(C)CCNC(=O)c1onc(CSc2ccncc2)c1C(=O)NCCN(C)C,3%,12%,-1%,0%,i,i
Cc1cc2nc(N3C(=O)CNC3=S)sc2cc1C,?,-16%,15µM*,-22%,16µM*,?
CC(C)(C)NC(=S)NNC(=O)c1cccc(Br)c1,2%,-1%,-2%,5%,16µM*,?
